CF NFkB inh: cystic fibrosis NF-kB activation inhibition; inhibition, % at 5 µM; KKLEB NF-kB-GFP reporter, PAF-induced, GFP fluorescence overnight; 0.86% of 360,000 active;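 active = at least 50% inhibition at 5 µM, scaled per plate between neutral and stimulator controls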;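 also: PAF is a Pseudomonas aeruginosa culture filtrate used as stimulus; plate controls were PAF-stimulated DMSO wells for no effect and unstimulated DMSO wells for full effect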
Peg3 prom inh: reduces Peg3 promoter-driven luciferase expression in HeLa | HeLa PEG-Prom luciferase reporter, luminescence, overnight | inhibition, % at 20 µM | 1.7% of 360,000 active | AID 588405;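 active = inhibition of at least 50% at 20 µM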
Shn3 3UTR inh: reduces Shn3 3'UTR luciferase signal in osteoblasts. Clone20 osteoblast Shn3 3'UTR firefly luciferase, 24 h. 0.52% of 360,000 active. inhibition, % at 12.5 µM;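 active = mean inhibition of at least 75% with every replicate also reaching 75%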;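 also: 0% = median of neutral control wells and 100% = pilot-screen positive control compound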
HIF-2a inh: inhibitors of HIF-2a; 786-0 RCC cells HIF-2a reporter, luciferase luminescence, overnight; inhibition, % at 18.8 µM; 0.72% of 360,000 active; AID 624352;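 active = inhibition of the luminescence signal of 40% or more relative to plate controls, in a single-dose primary screen at 18.75 µM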
TRPM1 prom inh: reduces MITF-dependent TRPM1 promoter luciferase signal; inhibition, % at 12.5 µM; 0.83% of 330,000 active; SK-MEL-5 TRPM1 promoter luciferase, 24 h;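 active = mean inhibition across replicates of 60% or more, whatever share of single replicates reaches that level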
KKLEB cytotox: CF airway cell cytotoxicity counter-screen. KKLEB CF airway cells viability, ATPlite luminescence, overnight; stronger effect = lower value; cells stimulated with P. aeruginosa culture filtrate. activity change (cytotoxicity), % at 5 µM. 0.36% of 360,000 active. AID 602141;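 active = corrected activity change at or below -50% at 5 µM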
* marks the source's active call; other numbers are inactive results; · = not tested or not shown. A selection: hits, their analogues and other compounds. The true share with any hit is near 2.8%.

SMILES | CF NFkB inh | Peg3 prom inh | Shn3 3UTR inh | HIF-2a inh | TRPM1 prom inh | KKLEB cytotox
O=C(N/N=C/c1coc2ccccc2c1=O)c1ccccc1 | 6 | 11 | 10 | 10 | 3 | 3
O=C(C1COc2ccccc2O1)N1CCN(c2ccc([N+](=O)[O-])cc2)CC1 (configuration not stated) | 16 | -38 | 5 | -19 | -9 | -6
O=C(Nc1ccc(OCC(F)(F)C(F)F)c(C(F)(F)F)c1)c1ccc(Cl)cc1 | 42 | 25 | 78 | -13 | 68* | -40
CC(=O)Nc1ccc(NC(=O)CSc2nnc(C)n2-c2ccccc2)cc1 | 5 | 13 | 1 | -1 | 7 | 3
CC(=O)Nc1ccc(CNc2nc(NC(C)C)nc3cc(-c4ccccc4)sc23)cc1 | -28 | 65* | 23 | -31 | · | -56*
O=c1c2c3nc4ccccc4nc3n(-c3ccc4c(c3)OCCO4)c2ncn1C1CCCC1 | 16 | 59* | 9 | -1 | 82* | -12
CC1(C)OC(C(O)(c2ccccc2)c2ccccc2)[C@@H](C(O)(c2ccccc2)c2ccccc2)O1 (some centres not stated) | 32 | 64* | 28 | -12 | 7 | 6
CCCSc1nc2c(cnn2-c2ccc(C)cc2)c(=O)[nH]1 | 22 | 61* | 1 | 17 | 2 | -6
COc1ccc(CNC(=O)CN2C(=O)C3C4C=CC(C4)C3C2=O)cc1 (configuration not stated) | 15 | 12 | -6 | 0 | 93* | 0
COc1ccc(NC(=O)CCCOc2ccc(Cl)c(C)c2)cc1S(=O)(=O)N1CCOCC1 | -5 | 5 | 60 | -4 | 17 | -4
OC(CNC1CCCC1)COc1ccccc1Br (configuration not stated) | 1 | -4 | 5 | 11 | -14 | 3
Cc1ccc(NC(=O)NCC2CCN(Cc3cccc(Cl)c3)CC2)cc1Cl | 17 | 83* | -4 | 5 | 52 | -17
Cn1cc([N+](=O)[O-])c(C(=O)Nc2ccc(Br)cn2)n1 | 16 | 15 | -10 | -438 | -4 | 10
CCc1noc(C)c1C(=O)OCC(=O)c1ccc(NC(C)=O)cc1F | -8 | 6 | 5 | 4 | 9 | 1
O=C(COC(=O)c1cc([N+](=O)[O-])ccc1Cl)NC1CCCC1 | -11 | 6 | 6 | 17 | -19 | -2
COc1ccc(C)cc1-n1nnnc1SCC(=O)NC1CC1 | -20 | 4 | -2 | 9 | 9 | 6
C[C@@H]1CN([C@H](C)CO)C(=O)CCCn2nncc2CO[C@H]1CN(C)C(=O)c1ccncc1 | 13 | 7 | -10 | 5 | · | 10
Cc1ccnc2c1ccc1cccnc12 | 3 | 24 | 92* | -30 | 79* | 2
Cc1nn(C)c(C)c1NC(=O)CSc1nc(-c2ccccc2Cl)nc2c1cnn2-c1ccccc1 | 29 | 65* | 8 | 18 | -15 | -12
CC1=CC(C)(C)N(S(=O)(=O)c2ccc(F)cc2)c2ccccc21 | 30 | 30 | 26 | 16 | 34 | -29
O=C(COc1ccc2c(c1)OCO2)Nc1ccccc1F | -4 | -179 | -53 | -218 | -51 | 0
Cc1cc(Cl)c(S(=O)(=O)N2CCSCC2)cc1OCC(=O)NC1CCCCC1 | 11 | 24 | 88* | 22 | 48 | 12
Nc1nnnn1/N=C/C=C/c1ccccc1 | 14 | -89 | -18 | -106 | -13 | -10
CC(=O)N1c2ccc(S(=O)(=O)N3CCC(C(=O)Nc4cccc(Cl)c4)CC3)cc2CC1C (configuration not stated) | -11 | 8 | 89* | 24 | 17 | 0
COc1cccc(-c2cc(NC=O)c3ncc(-c4cccc(C(=O)N(C)C)c4)n3c2)c1 | 16 | 32 | 5 | -8 | · | -12
SMILES | CF NFkB inh | Peg3 prom inh | Shn3 3UTR inh | HIF-2a inh | TRPM1 prom inh | KKLEB cytotox
CC(N)c1csc(NC(=O)Nc2cccc(C(F)(F)F)c2)n1 (configuration not stated) | 19 | 78* | 3 | 10 | · | -18
COc1cc(C2Oc3ccccc3C=C2[N+](=O)[O-])cc(OC)c1OC (configuration not stated) | -29 | 52* | 3 | 32 | · | -14
CC(=O)C1C=CC(C)(C(=O)O)C2C=C(C)C(=O)C(C)(O)C12 (configuration not stated) | 13 | 7 | -37 | 9 | 19 | 8
CC(=C\c1ccccc1)/C=C1/SC(=S)N(CCCC(=O)O)C1=O | -6 | 22 | 9 | 91* | 44 | 22
Cc1ccccc1CC(=O)N1CCN(S(=O)(=O)c2ccc(Cl)s2)CC1 | 17 | 7 | -4 | 1 | -2 | -17
CC1Sc2ccc(S(=O)(=O)N3CCC(C(=O)Nc4ccc(Cl)cc4)CC3)cc2NC1=O (configuration not stated) | 19 | 14 | 89* | -9 | 19 | -4
O=C(Nc1ccc2oc(-c3cccnc3)nc2c1)c1ccc(Br)o1 | -7 | 0 | 0 | -13 | 10 | 14
O=C(C=Cc1cccc(Cl)c1)c1ccccc1 | 24 | 102* | -21 | -228 | -13 | 5
COc1cc(/C=C/C(=O)c2ccc(Cl)s2)cc(OC)c1O | 42 | 52* | -3 | 27 | 28 | -23
COc1ccc(/C=C2/SC(=S)N(CCCC(=O)Nc3cccc(O)c3)C2=O)cc1 | -17 | -53 | 3 | 56* | 8 | 1
CCN(CC)CCOC(=O)C(c1ccccc1)c1ccccc1 | 0 | 0 | -18 | -5 | 2 | -91*
C[C@]12CCC(=O)C=C1CC[C@@H]1[C@@H]2CC[C@@]2(C)[C@H]1CC[C@]2(O)C(=O)CO | 22 | -11 | 29 | 9 | -8 | -3
CC(C)(C)/C(O)=C(/C#N)c1nc2ccccc2[nH]1 | 1 | 4 | 15 | -6 | 9 | 8
O=C1C=CC2(O[C@H](c3ccccc3)[C@@H](c3ccccc3)O2)[C@H](Sc2ccccc2O)C1 | 89* | 108* | 96* | 89* | 94* | -86*
O=C1C=CC2(C=C1)O[C@H](Cc1ccccc1)[C@@H](Cc1ccccc1)O2 | 96* | 108* | 97* | 92* | 97* | -98*
COc1ccc(CN(C)C(=O)c2cc(-c3ccccc3)nc3ccc(C)cc23)c(OC)c1 | 12 | 98* | 40 | -35 | · | -10
NC1=C(Cl)C(=O)c2ccccc2C1=O | 60* | -62 | -2 | -14 | 95* | 7
S=C(Nc1ccc(Cl)c(Cl)c1)NC1CCN(Cc2ccccc2)CC1 | 11 | 93* | 71 | 21 | 37 | -15
